{"source": "PubChem BioAssay (NCI)", "note": "The panel holds about 83,000 compounds, 20% with a hit somewhere; the sample as a whole holds those more often.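 Compound tested at a single concentration for 48 hours in 96-well plates; a percent growth value below 10 was scored as active.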 Unmarked numbers belong to inactive results. Active and inactive are the calls of the source.", "data": [{"tested_on": "HL-60(TB) leukemia", "assay": "NCI-60 one-dose screen, 48 h (100 = growth as untreated, 0 = no growth, -100 = all killed)", "conditions": "10 µM unless noted", "values": [{"smiles": "CC(C)SC1=NC(=C(C(=N1)NC2=ClC=CC=C2)C#N)C3=CC=CC=C3", "growth": "84.5%"}, {"smiles": "COc1ccc(-c2nc3cc(Cl)c(Cl)cc3n2CC(=O)N=Nc2c(O)[nH]c3ccccc23)cc1", "growth": "92.5%"}, {"smiles": "C[C@@H]1C[C@H]2C(=O)O[C@@H](C)C(NC(=O)[C@H](Cc3cc(F)cc(F)c3)NC(=O)Nc3ccc(C4CC4)cc3F)C(=O)N3CCC[C@H]3C(=O)N3CCCC[C@H]3C(=O)N[C@@H](CO)C(=O)N2C1", "note": "(stereo not given in full)", "growth": "11.5%"}, {"smiles": "COc1cc(-c2noc(C[C@@H](NC(=O)OCc3ccccc3)C(C)C)n2)cc(OC)c1OC", "growth": "100%"}, {"smiles": "CN(C)c1ncc(/C=C2\\SC(=S)N(Cc3ccccc3Cl)C2=O)s1", "growth": "94%"}, {"smiles": "O=C(NCCCNc1cc(-c2cn(-c3ccccc3)nc2-c2cccc(O)c2)ccn1)Nc1cccc(C(F)(F)F)c1", "growth": "24.7%"}, {"smiles": "O=C(CN1CCOCC1)NNc1ncnc2ccccc12", "growth": "53%"}, {"smiles": "COc1ccccc1Cn1cc(C#N)c(N)c1C(=O)c1ccc(Br)cc1", "growth": "92.8%"}, {"smiles": "C#Cc1nc(C2=C(C)C(=N\\O)/C(=N/O)C2)cs1", "growth": "81.7%"}, {"smiles": "O=C(O)CCCCCN1C(=O)/C(=C/c2ccc(O)c(O)c2)SC1=S", "growth": "101%"}, {"smiles": "O=C1C(c2ccccc2)=C(N2CCc3ccccc32)OC1(Cl)Cl", "growth": "-14.6% (active)"}, {"smiles": "CN1CCN(c2ccc(C(=O)Nc3cccc(-c4cn(-c5ccc(S(N)(=O)=O)cc5)nn4)c3)cc2C(F)(F)F)CC1", "growth": "77%"}, {"smiles": "C=CCn1c(SCC(=O)Nc2ccc(C(=O)/C=C/c3ccc(Cl)cc3)cc2)nnc1-c1c[nH]c2ccccc12", "growth": "87.5%"}, {"smiles": "C/C(=C(/C)C1CC1CCN(C(=O)c1ccc([N+](=O)[O-])cc1)S(=O)(=O)c1ccc(C)cc1)C1CCCCC1", "note": "(stereo not given)", "growth": "96.5%"}, {"smiles": "O=C(Nc1nonc1-c1ccccc1)c1ccc(C(F)(F)F)cc1", "growth": "79.1%"}, {"smiles": "O=S(=O)(NCCNc1nccc(-n2cnc3ccccc32)n1)c1ccc(C(F)(F)F)cc1", "growth": "73.8%"}, {"smiles": "N/C(=N\\c1nc2c(Cl)cccc2s1)C(Cl)(Cl)Cl", "growth": "25.5%"}, {"smiles": "N/C(=N\\C(N)=N\\c1nc2ccccc2s1)c1ccc(Cl)cc1", "growth": "90.3%"}, {"smiles": "CC(C)(C)OC(=O)Nc1ccc(-c2cccc(Oc3ccc4nnc(Cl)n4n3)c2)cc1", "growth": "64%"}, {"smiles": "COc1ccc(S(=O)(=O)NCCCNc2nccc(-c3[nH]c(-c4ccccc4)nc3-c3ccc(Cl)c(O)c3)n2)cc1", "growth": "43.2%"}, {"smiles": "Cn1c(SCC(=O)c2cccs2)nc2ccccc2c1=O", "growth": "91.8%"}, {"smiles": "COc1ccc2c(ccn2C(=O)N2c3ccccc3Sc3ccccc32)c1", "growth": "13.7%"}, {"smiles": "NC(=O)c1cc(-c2ccc3ncnc(N4CCc5cc(F)c(Cl)cc54)c3c2)cnc1N", "growth": "-4.97% (active)"}, {"smiles": "CC(C)c1ccc(NCc2cn(-c3ccc(C(=O)O)cc3)nc2-c2cc(C(F)(F)F)cc(C(F)(F)F)c2)cc1", "growth": "83.1%"}, {"smiles": "NC(N)=Nc1ccc(Nc2cccc(Nc3ccc(Cl)c(C(F)(F)F)c3)c2)cn1", "growth": "-40.5% (active)"}, {"smiles": "Brc1cccc(-c2cc(-c3cnc4c(c3)OCCO4)n[nH]2)c1", "growth": "21.2%"}, {"smiles": "Nc1ccc(-c2nnc(SCc3ccc(O)c4ncccc34)o2)cc1", "growth": "-5.84% (active)"}, {"smiles": "C#CCOc1ccc(-c2csc(NC(=O)C=C)n2)cc1NS(=O)(=O)c1cccc2c(N(C)C)cccc12", "growth": "-4.97% (active)"}, {"smiles": "COc1ccc(/C=N/NC(=O)c2cn(C3CC3)c3c(OC)c(N4CC5CCCNC5C4)c(F)cc3c2=O)cc1", "note": "(stereo not given)", "growth": "80.6%"}, {"smiles": "CCOC(=O)c1cnc2c(-c3ccc(Cl)c(Cl)c3)cnn2c1", "growth": "59.5%"}, {"smiles": "C[C@@H]1CN(c2ccc3ncc(C#Cc4cncc(C(=O)Nc5ccc(CN6CCN(C)CC6)c(C(F)(F)F)c5)c4)n3n2)C[C@H](C)O1", "growth": "-30.7% (active)"}, {"smiles": "CC1OC(O[C@@H]2[C@H](O)C(CO)OC(O[C@H]3COC(O[C@H]4CC[C@]5(C)[C@H]6CC[C@]78OC[C@@]9(CCC(C)(C)C[C@H]97)[C@H](O)C[C@@]8(C)[C@]6(C)CC[C@H]5C4(C)C)[C@@H](OC4OC(CO)[C@@H](O)[C@@H](O)[C@@H]4O)[C@@H]3O)[C@H]2OC2OC[C@@H](O)[C@@H](O)[C@@H]2O)[C@@H](O)[C@@H](O)[C@H]1O", "note": "(stereo not given in full)", "growth": "-61.4% (active)"}, {"smiles": "Oc1ccccc1-c1nnc(SCc2ccc(O)c3ncccc23)n1-c1ccccc1", "growth": "4.52% (active)"}, {"smiles": "N/C(=N\\C(N)=N\\c1nc2ccccc2s1)c1ccc(C(F)(F)F)cc1", "growth": "53.6%"}, {"smiles": "CCC(CC)N1C(=O)/C(=c2\\sc3n(c2=O)C2C(NN=3)N(CC)C(=O)N2CC)c2ccccc21", "note": "(stereo not given)", "growth": "-17.8% (active)"}, {"smiles": "CS(=O)c1nccc(-c2c(-c3ccc(F)c(OCc4ccccc4)c3)nc3sccn23)n1", "note": "(stereo not given)", "growth": "-6.35% (active)"}, {"smiles": "O=S(=O)(NCCCNc1nccc(-n2cnc3ccccc32)n1)c1ccc(F)cc1", "growth": "90.9%"}, {"smiles": "C[C@@H](Nc1ncnc2ccc(-c3cnc(Cl)c(NS(C)(=O)=O)c3)cc12)c1ccccc1", "growth": "39%"}, {"smiles": "O=C1c2cc(Br)ccc2-n2c1nc1cc(Br)ccc1c2=O", "growth": "80%"}, {"smiles": "Nc1nc(Nc2ccccc2SSc2ccccc2Nc2nc(N)nc(-c3ccccc3)n2)nc(-c2ccccc2)n1", "growth": "62.1%"}]}]}
